Test results: PubChem BioAssay AID1851 (National Center for Advancing Translational Sciences (NCATS), 2009)
About 5,100 (32%) of roughly 16,000 compounds were called active. Another 25% or so got no clear call; they are omitted. Calls follow the shape of the dose curve; as a rule, active = well fitted curve in the direction sought with a large enough effect; inconclusive = small, poorly fitted or top-dose-only effect, or effect the other way; inactive = no such curve, though single readings can be large or run the other way. The list shows a part of the results.

molecular target: Cytochrome P450 3A4 (Homo sapiens) (UniProt P08684); experiment: Cytochrome panel assay with activity outcomes; details: recombinant CYP, pro-luciferin dealkylation, luminescence, p450-cyp3a4; series mostly up to 57.1 µM; activity, negative = inhibition: at the top concentration
% is scaled to controls: 0 for no effect and ±100 for the full control effect.

Cytochrome P450 3A4 (Homo sapiens), sequence (P08684 whole entry, looked up): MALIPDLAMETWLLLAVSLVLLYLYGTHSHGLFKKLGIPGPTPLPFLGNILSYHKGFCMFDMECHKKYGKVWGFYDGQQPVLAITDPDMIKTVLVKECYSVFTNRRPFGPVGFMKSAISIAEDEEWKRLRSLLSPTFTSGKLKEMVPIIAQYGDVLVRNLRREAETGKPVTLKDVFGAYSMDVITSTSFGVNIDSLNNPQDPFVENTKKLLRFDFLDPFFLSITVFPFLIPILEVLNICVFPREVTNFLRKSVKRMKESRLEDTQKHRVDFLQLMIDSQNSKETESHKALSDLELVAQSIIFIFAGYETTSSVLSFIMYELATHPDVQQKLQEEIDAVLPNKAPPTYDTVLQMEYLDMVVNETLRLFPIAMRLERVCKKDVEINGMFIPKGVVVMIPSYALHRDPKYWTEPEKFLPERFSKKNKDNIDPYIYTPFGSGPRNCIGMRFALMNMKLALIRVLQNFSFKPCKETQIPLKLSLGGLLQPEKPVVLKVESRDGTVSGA

SMILES | activity, negative = inhibition | AC50
CCOc1ccc(NC(=O)CN2CCN(S(=O)(=O)c3ccc(Cl)cc3)CC2)cc1 |  | 14.1 µM (active)
N#Cc1c(-c2cccs2)nc(SCC(=O)c2cccs2)[nH]c1=O | -3.29% [at 2.29 µM] (inactive) | 
CN1CCCC2(CCN(S(=O)(=O)c3ccccc3)CC2)C1 | -18% (inactive) | 
COCCNc1ncnc2ccc(-c3ccc(C(=O)N(C)C)cc3)cc12 |  | 15.8 µM (active)
Cc1cc(C)c(S(=O)(=O)N2CCN(c3ccc([N+](=O)[O-])c(NCc4ccco4)c3)CC2)c(C)c1 |  | 7.08 µM (active)
CCNc1ncc2nc(-c3cn(C)c4ccccc34)c(=O)n(Cc3ccc(F)cc3)c2n1 |  | 15.8 µM (active)
Cc1ccc(Oc2ccccc2/C=C2\SC(=O)N(C)C2=O)cc1 |  | 14.1 µM (active)
O=C(O)c1ccccc1-c1ccccc1C(=O)Nc1ccc2c(c1)Cc1cc(F)ccc1-2 | -16.4% [at 11.4 µM] (inactive) | 
COCCN(C(=O)c1ccco1)c1nnc(-c2ccc(OC)cc2)s1 | -28.3% [at 2.29 µM] (inactive) | 
CCc1cccc(N(C)C(N)=Nc2cccc3ccccc23)c1 | -18% (inactive) | 
Cc1cc(NC(=O)c2ccco2)ccc1-n1cnnn1 |  | 8.91 µM (active)
O=C1C(=O)c2ccccc2C(O)=C1C1CCC(c2ccc(Cl)cc2)CC1 (stereo not drawn) | -8.47% [at 25.6 µM] (inactive) | 
COCC(=O)N1CCC[C@@]2(CCN(c3ncccn3)C2)C1 | -13.1% (inactive) | 
COc1cc(/C=C(\C#N)c2nc3c(s2)CC(C)CC3)ccc1O (stereo not drawn) |  | 25.1 µM (active)
Cc1cccc(OCCn2c(S(=O)(=O)O)nc3ccccc32)c1 | -2.49% (inactive) | 
Nc1nc(N)c(CCCCc2ccccc2)c(N)n1 | 5.2% [at 11.4 µM] (inactive) | 
COCCn1c(=O)c(-c2cc(F)cc(F)c2)nc2cnc(Nc3cccc(OC)c3)nc21 |  | 7.94 µM (active)
COc1ccccc1C(=O)N/C(=C/c1ccc(Br)cc1)C(=O)NCC(=O)O |  | 8.91 µM (active)
CN(C)C(CNC(=O)NC1CCCCC1)c1cccnc1 (stereo not drawn) |  | 15.8 µM (active)
COc1ccc(CNc2ncncc2-c2ccc(C(=O)N(C)C)cc2)c(OC)c1 |  | 0.501 µM (active)
N#Cc1cccc(-c2nc(NCCN3CCOCC3)c3ccccc3n2)c1 |  | 12.6 µM (active)
COc1ccc(C(=O)N2CCC3(CC2)CN(C(=O)Nc2cccc(C#N)c2)C3)cc1 |  | 15.8 µM (active)
CCCc1nc2ccccc2c(C(=O)OCC(=O)Nc2cccc(S(=O)(=O)N3CCOCC3)c2)c1CC | -27.2% [at 2.29 µM] (inactive) | 
CCC#CCOCC(=O)Nc1ccccc1 | 19.9% (inactive) | 

SMILES | activity, negative = inhibition | AC50
O=C(NC1CCCC1)c1cnn2c(C(F)(F)F)cc(-c3ccco3)nc12 |  | 14.1 µM (active)
CCCOc1ccc(N2C(=O)CC(S/C(N)=N/N=C(\C)c3cccs3)C2=O)cc1 (stereo not drawn) | 7.2% [at 2.29 µM] (inactive) | 
O=C(CN1CCN(S(=O)(=O)c2ccc(F)cc2)CC1)Nc1ccc(Cl)c(C(F)(F)F)c1 |  | 5.01 µM (active)
O=C(CC(NS(=O)(=O)c1ccc(Cl)cc1)c1ccco1)NCc1ccco1 (stereo not drawn) |  | 14.1 µM (active)
Nc1nc(N)nc(CCCc2nc(N)nc(N)n2)n1 | -12.5% [at 11.4 µM] (inactive) | 
Fc1ccc(N2CCN(c3ccc4c(C(F)(F)F)cc(C(F)(F)F)nc4n3)CC2)cc1 |  | 10 µM (active)
O=S(=O)(NCc1cccnc1)c1ccc(Cl)nc1 | 5.89% [at 2.29 µM] (inactive) | 
CCOC(=O)c1cncc(C(=O)O)c1 | 1.77% [at 2.29 µM] (inactive) | 
CCc1nnc(NC(=O)CSc2ncnc3c2cnn3-c2ccc(OC)cc2)s1 | -17.8% (inactive) | 
CCc1cccc2c(C=C(C#N)C#N)cn(CC(=O)N3CCCCC3)c12 | -27.8% (inactive) | 
N#Cc1cccc(-c2cncnc2NCc2cccs2)c1 |  | 1.26 µM (active)
COc1cc(C(=O)Oc2ccccc2/C=N/NC(=O)c2ccc(C)cc2)cc(OC)c1OC | 18.9% (inactive) | 
c1ccc(Nc2ncnc3ccc(-c4ccoc4)cc23)cc1 |  | 15.8 µM (active)
CN(C)c1ncnc2ccc(-c3cccnc3)cc12 |  | 1 µM (active)
CO[C@H]1C[C@@H]2C[C@H](O)C[C@@H](CC(=O)O[C@@H](/C=C\CC(C)C)C[C@@H]3CC[C@H](C)[C@@H](C1)O3)O2 | -7.29% [at 11.4 µM] (inactive) | 
NC(=O)C1(N2CCCCC2)CCN(C(=O)c2cccn3c(=O)c4cc(Cl)ccc4nc23)CC1 |  | 11.2 µM (active)
CN1CCN(c2ncc3ncc(=O)n(C[C@H]4CCCO4)c3n2)CC1 | 10.6% (inactive) | 
CC(C)NC(=O)N1CC[C@@]2(CCCN(S(C)(=O)=O)C2)C1 | -7.99% (inactive) | 
CC(=O)CSc1nnc(Cc2ccc([N+](=O)[O-])cc2)o1 | 7.56% [at 2.29 µM] (inactive) | 
COc1cc(N2CCOCC2)ncn1 |  | inactive
COc1ccccc1CNc1ncnc2ccc(-c3ccc(N(C)C)cc3)cc12 |  | 2 µM (active)
COc1cc2nc(SCc3ccc(Cl)cc3Cl)n(Cc3cccs3)c(=N)c2cc1OC |  | 2 µM (active)
CCN1C(=O)/C(=C2\SC(N3CCCCC3)=NC2=O)c2ccccc21 |  | 14.1 µM (active)
CSc1nncn1/N=C/c1ccc2c(c1)OCO2 |  | 8.91 µM (active)

SMILES | activity, negative = inhibition | AC50
Cn1sc(NC(=O)c2ccccc2Cl)nc1=O | -14.4% (inactive) | 
COc1cc2nc3c(c([Si](C)(C)C(C)(C)C)c2cc1OC)Cn1c-3cccc1=O |  | 3.98 µM (active)
CCCCNC(=O)CCC(=O)Nc1ccc2nc(N3CCOCC3)cc(C)c2c1 |  | 5.01 µM (active)
O=C(NCc1ccccc1)C(c1ccncc1)N(C(=O)c1csnn1)C1CC1 (stereo not drawn) |  | 2.82 µM (active)
O=S(=O)(c1ccccc1)c1cnn2c(C(F)(F)F)cc(-c3ccccc3)nc12 | 14.2% (inactive) | 
CC(C)OP(=O)(OC(C)C)C(NC(=O)c1ccc(Br)cc1)c1ccccc1 (stereo not drawn) |  | 11.2 µM (active)
COc1ccc(-n2ccnc2SCC(=O)Nc2ccccc2)cc1 |  | 11.2 µM (active)
O=C(c1cc(-c2ccncc2)nc2ccccc12)N1CCN(c2ccc(N3CCOCC3)nn2)CC1 |  | 1.58 µM (active)
CCCn1nc2cc(C(=O)NCCCCc3ccccc3)ccc2c1OCC |  | 15.8 µM (active)
COc1ccc2[nH]cc(CCNc3ncnc4ccc(-c5ccccc5CN(C)C)cc34)c2c1 |  | 1.58 µM (active)
CSc1nnc(-c2ccc(Cl)cc2Cl)o1 | 6.64% (inactive) | 
CCCCNC(=O)Cc1coc2ccc3ccccc3c12 |  | 4.47 µM (active)
O=C(O)CCCSc1nc2ccccc2s1 | -9.94% [at 11.4 µM] (inactive) | 
O=C(CN1CCN(CC(=O)Nc2ccccc2Cl)CC1)Nc1ccc2c(c1)OCCO2 |  | 14.1 µM (active)
O=C(Cn1nnc2ccccc21)N1CCCCC1 | -1.52% (inactive) | 
COCC(=O)N1CCC2(CC1)CN(C(=O)Nc1cccc(F)c1)C2 | -6.8% (inactive) | 
O=S(=O)(O)CCCc1cccc2ccccc12 | -8.32% [at 11.4 µM] (inactive) | 
COc1ccc(CC(=S)N2CCOCC2)cc1OC | -2.8% [at 2.29 µM] (inactive) | 
O=c1c(-c2ccc(F)cc2)nc2cnc(N3CCNCC3)nc2n1Cc1cccs1 |  | 10 µM (active)
FC(F)(F)c1ccc(N2CCOCC2)c(Nc2nc3ccccc3n3cnnc23)c1 |  | 22.4 µM (active)
Cc1cc(C)cc(NC(=O)N2CCCC2C(=O)Nc2ccc(-n3cnnn3)c(C)c2)c1 (stereo not drawn) |  | 5.01 µM (active)
Cn1cc(-c2nc3cncnc3n(Cc3ccc(F)cc3)c2=O)c2ccccc21 | -13.8% (inactive) | 
Nc1nc2c(ncn2[C@@H]2C=C[C@@H](CO)C2)c(=O)[nH]1 | -2.95% [at 11.4 µM] (inactive) | 
O=C(c1cc(-c2ccc(Cl)cc2Cl)on1)N1CCN(C(=O)c2ccco2)CC1 | 13.8% (inactive) | 

SMILES | activity, negative = inhibition | AC50
COc1ccc(CNc2ccnc(-c3ccccc3Cl)n2)c(OC)c1 |  | 3.16 µM (active)
CC1CCCCN1c1nc(-c2ccncc2)nc2ccccc12 (stereo not drawn) |  | 0.631 µM (active)
CC(=O)OC[C@@H]1O[C@H](CCO/N=C\[C@@H](C)[C@H](OCc2ccccc2)C(C)C)C=C[C@@H]1OC(C)=O | -26.2% [at 11.4 µM] (inactive) | 
O=C(Cc1ccccc1[N+](=O)[O-])NCCSCc1c(F)cccc1Cl |  | 14.1 µM (active)
O=S(=O)(/N=C(\Sc1ccccc1)c1ccccc1)c1ccc(Cl)cc1 | -0.323% (inactive) | 
C[C@H]1[C@@H](O)[C@@H](C)\C=C/C=C\C=C/C=C\C=C/C=C\C=C/[C@@H](O[C@H]2O[C@@H](C)[C@@H](O)[C@@H](N)[C@@H]2O)C[C@@H]2O[C@](O)(C[C@@H](O)C[C@@H](O)[C@@H](O)CC[C@@H](O)C[C@@H](O)CC(=O)O[C@H]1C)C[C@@H](O)[C@H]2C(=O)O (stereo in doubt) | 12.7% [at 25.6 µM] (inactive) | 
COC(=O)c1sccc1NC(=O)c1cc(-c2ccc(C)cc2)nc2ccccc12 | -21.5% (inactive) | 
COC(=O)c1nn(C23CC4CC(CC(C4)C2)C3)c2c1C(=O)N(c1ccc(F)cc1)C2=O | -13% (inactive) | 
O=C(NCc1n[nH]c(=S)n1-c1cccc(Cl)c1)c1ccc(S(=O)(=O)N2CCCC2)cc1 |  | 4.47 µM (active)
O=C(NCc1ccco1)c1cc(C(=O)C2CC2)c[nH]1 | 2.35% (inactive) | 
Cc1ccc(OCC(=O)Nc2ccccc2-c2ccccc2)cc1 |  | 20 µM (active)
C#CCCCO/N=C1/[C@H]2O[C@@H]2[C@@H](O)[C@H]2[C@H]1CCn1c(=O)n(Cc3cc4c(cc3Cl)OCO4)c(=O)n12 | -10.8% [at 11.4 µM] (inactive) | 
COc1cc(C)c(Br)cc1S(=O)(=O)NCc1ccccc1 | -0.507% (inactive) | 
COCCCNC(=O)CCC(=O)Nc1ccc2nc(N3CCOCC3)cc(C)c2c1 |  | 12.6 µM (active)
CCCC/C=C/C(NC(=O)c1ccccc1)c1ccccc1 (stereo not drawn) |  | 15.8 µM (active)
COc1ccc2[nH]cc(CCNc3nc(-c4cccnc4)nc4ccccc34)c2c1 |  | 1.58 µM (active)
O=C1c2ccccc2C(=O)N1CC1c2ccccc2CCN1S(=O)(=O)c1ccccc1 (stereo not drawn) |  | 2 µM (active)
NC(N)=N/N=C(\c1ccc(Cl)cc1)C1CC1 | -13.1% [at 11.4 µM] (inactive) | 
CC1(C)Cc2c(C#N)c(SCc3ccccc3)nc(N3CCOCC3)c2CO1 |  | 25.1 µM (active)
COc1cccc(C(=O)Nc2cc(C(F)(F)F)ccc2Cl)c1 |  | 7.94 µM (active)
CO[C@H]1COC(=O)C/C=C\[C@H](C)[C@@H](NS(=O)(=O)c2ccc(C)cc2)COC(=O)CCC[C@@H]1C |  | 3.98 µM (active)
